Hit rate of the full screen: of about 2,100 compounds, about 770 (37%) were called active.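 Rule for the calls: active = by-eye trace score of 1 for enhancers or -1 for inhibitors, so actives lie on both sides (some results past the limit were not filed as active); inactive = score 0, or 3 fluorescent, or 4 baseline rise.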 This is one part of the list.
Molecular target: G protein-activated inward rectifier potassium channel 2 (Homo sapiens) + G protein-activated inward rectifier potassium channel 1 (Homo sapiens) (UniProt P48051+P48549)
Sequence (P48051 whole entry, looked up): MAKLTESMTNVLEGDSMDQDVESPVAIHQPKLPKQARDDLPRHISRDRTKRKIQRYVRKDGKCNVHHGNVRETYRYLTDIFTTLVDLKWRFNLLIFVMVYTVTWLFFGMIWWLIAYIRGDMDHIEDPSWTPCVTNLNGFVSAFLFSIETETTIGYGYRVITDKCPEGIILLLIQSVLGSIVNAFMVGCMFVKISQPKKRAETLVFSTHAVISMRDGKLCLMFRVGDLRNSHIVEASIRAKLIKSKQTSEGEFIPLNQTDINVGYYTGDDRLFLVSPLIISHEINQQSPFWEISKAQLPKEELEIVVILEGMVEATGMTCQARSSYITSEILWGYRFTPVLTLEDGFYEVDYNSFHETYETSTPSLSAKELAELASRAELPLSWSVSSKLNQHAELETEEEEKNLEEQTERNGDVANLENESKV
Sequence (P48549 whole entry, looked up): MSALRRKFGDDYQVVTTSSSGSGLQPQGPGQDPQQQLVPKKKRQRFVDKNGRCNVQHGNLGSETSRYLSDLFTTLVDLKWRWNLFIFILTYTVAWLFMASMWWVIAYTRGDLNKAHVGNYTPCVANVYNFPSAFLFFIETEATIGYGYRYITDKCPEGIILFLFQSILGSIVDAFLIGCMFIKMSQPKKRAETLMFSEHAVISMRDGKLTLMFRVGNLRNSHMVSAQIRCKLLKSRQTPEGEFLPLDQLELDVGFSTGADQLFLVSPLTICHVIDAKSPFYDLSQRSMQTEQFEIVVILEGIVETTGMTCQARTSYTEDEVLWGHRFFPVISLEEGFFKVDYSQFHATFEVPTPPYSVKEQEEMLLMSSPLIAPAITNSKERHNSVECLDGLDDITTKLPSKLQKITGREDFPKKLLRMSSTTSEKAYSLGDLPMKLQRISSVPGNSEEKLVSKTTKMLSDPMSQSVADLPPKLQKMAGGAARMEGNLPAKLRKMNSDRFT
Assay: GIRK1/2 thallium flux modulators, retest, confirmation, cell-based, HEK293 rmGlu8/hGIRK1/2, FluoZin-2 (AID 623911)
Conditions: HEK293 rmGlu8/hGIRK1/2, thallium flux FluoZin-2; actives lie on both sides; glutamate co-added at its EC20 level

Structure (SMILES) | manual score
CN(C)c1nc(OCCNC(=O)COc2ccc(Cl)cc2Cl)nc(N2CCOCC2)n1 | -1 (active)
COc1ccc(Br)cc1CNC(=O)Nc1cccs1 | 1 (active)
CC1CCN(C(C(=O)Nc2ccc3c(c2)OCO3)c2ccccc2)CC1 (stereo not given) | -1 (active)
Cc1cc(C)cc(OCC(=O)N2N=C(C(F)(F)F)CC2(O)C(C)(C)C)c1 (stereo not given) | 0 (inactive)
CN(C)CCCNC(=O)c1ccc(-c2nc(-c3ccc(Cl)cc3)cs2)cc1 | 0 (inactive)
CCCn1c(=N)n(CC(O)COc2cccc(C)c2)c2ccccc21 (stereo not given) | -1 (active)
CCCC1=C(C(=O)OCC)C(c2ccc(F)cc2)n2ncnc2N1 (stereo not given) | 0 (inactive)
CC(C)c1nc(N2CCOCC2)c(C#N)c2c1CCCC2 | 0 (inactive)
Cc1cccc(NC(=S)NC(=O)CCc2ccccc2)c1 | 0 (inactive)
O=C(Nc1nnc(-c2ccc(Cl)cc2)o1)c1cccc(N2C(=O)CCC2=O)c1 | -1 (active)
O=C(Oc1ccccc1C(=S)N1CCCCC1)c1cc([N+](=O)[O-])cc([N+](=O)[O-])c1 | -1 (active)
Cc1ccc(-c2csc3ncnc(N4CCN(C(=O)c5ccccc5)CC4)c23)cc1 | -1 (active)
CCOC(=O)Cc1csc(NC(=S)NC(=O)c2ccccc2Br)n1 | 1 (active)
CCOC(=O)C1CCN(C(=O)NC23CC4CC(CC(C4)C2)C3)CC1 | 0 (inactive)
CCOC(=O)Cc1csc(NC(=S)NC(=O)c2ccccc2C)n1 | 1 (active)
O=C(CC(=O)c1ccccc1O)c1cccc(F)c1 | 1 (active)
COc1cc(/C=C2\S/C(=N/S(=O)(=O)c3ccc(C)cc3)NC2=O)c([N+](=O)[O-])cc1OC | 0 (inactive)
O=C(NC(=S)N1CCc2ccccc21)c1ccccc1Br | 1 (active)
CN(C)S(=O)(=O)c1cc(NC(=O)COC(=O)c2ccc3c(c2)OCO3)ccc1Cl | 0.5 (inactive)
Fc1ccc2nc(-c3ccccc3)nc(SCc3nnc(-c4ccccc4)o3)c2c1 | 1 (active)
O=C(Nc1nnc(-c2ccc(Cl)cc2)o1)c1ccccc1Br | 1 (active)
COc1cc(NC(=O)CSCc2cnn(-c3ccccc3)c2-n2cccc2)cc(OC)c1 | 0 (inactive)
CCOCc1c(C(=O)OCC(=O)Nc2ccc(C)c(S(=O)(=O)N(C)C)c2)oc2ccccc12 | 1 (active)
Clc1cccc(CSc2nc3ccncc3[nH]2)c1 | 1 (active)
Cc1cc2c(cc1C)C(=O)NC(C)(C)C2 | 0 (inactive)
O=C(NC(=S)NCCC1=CCCCC1)c1cncc(Br)c1 | 0 (inactive)
S=C(N/N=C/c1ccc(Cl)cc1)N1CCOCC1 | 1 (active)

Structure (SMILES) | manual score
Cc1ccccc1N=Nc1ccc(O)c2ncccc12 | 0 (inactive)
CSc1ccccc1NC(=O)Nc1ccc(Cl)cc1 | 1 (active)
Cc1cc2c(cc1C)NC(c1c(C)n(C)n(-c3ccccc3)c1=O)C1=C(CC(C)(C)CC1=O)N2 (stereo not given) | 3 (inactive)
N#CC1=C(N)SC(N)=C(C#N)C1CCc1ccccc1 | 0 (inactive)
CCc1ccc2c(c1)C1(NN=C(c3cccc4ccccc34)S1)C(=O)N2 (stereo not given) | 0 (inactive)
Cn1c(C(=O)OC(C(=O)NC2CCCCC2)c2ccncc2)cc2sccc21 (stereo not given) | 0 (inactive)
Cc1ccccc1OCC(=O)N/N=C/c1cccn1C | 1 (active)
Nc1c(-c2ccccc2)cnn1-c1ccc(C(=O)O)cc1 | 0 (inactive)
CCCCc1ccc(NC(=S)Nc2ccc(Cl)c(S(=O)(=O)N(C)C)c2)cc1 | 1 (active)
COc1ccc(/C=N/n2c(SC)nnc2-c2ccccc2)c(OC)c1OC | -1 (active)
CN1C=CC2=C(C#N)C(N)C(C#N)(C#N)[C@H](c3ccccc3)[C@H]2C1 (stereo not given in full) | 1.5 (inactive)
CC(/C=N/n1c(-c2ccc(Cl)cc2)n[nH]c1=S)=C\c1ccco1 | 0 (inactive)
CCOC(=O)c1sc2ncnc(NCc3ccco3)c2c1C | 1 (active)
O=C(Nc1ccccc1-c1nnn(CC(=O)N2CCc3ccccc3C2)n1)C1CCC1 | 0 (inactive)
CCCCNC(=S)NC(=O)c1ccc([N+](=O)[O-])cc1 | 1 (active)
Cn1c(SCC(=O)c2cc3ccccc3o2)nnc1-c1ccccc1 | 0 (inactive)
CC1(C)Cc2c(sc3[nH]c(=S)n(Cc4ccco4)c(=O)c23)CO1 | 1 (active)
CCCn1nnnc1NC(=O)c1ccc2ccccc2c1 | 1 (active)
S=c1[nH]nc(-c2ccccn2)n1/N=C/c1ccc(Br)s1 | 1 (active)
O=C(CSc1nc2ccccc2[nH]1)NC1CCCc2ccccc21 (stereo not given) | 0 (inactive)
CC1CCCCC1NC(=S)Nc1ccc(SC(F)F)cc1 (stereo not given) | 1 (active)
CC/C(=N\NC(=S)Nc1ccc(OC)cc1)c1ccc(OC(F)F)cc1 | 0 (inactive)
Cn1c(SCC(=O)N2c3ccccc3CCc3ccccc32)nnc1-c1ccc(O)cc1 | 0 (inactive)
Fc1ccccc1/C=N/NC(=S)Nc1ccc(Cl)cc1Cl | 0 (inactive)
Cc1ccc(C(=O)NC2(C(F)(F)F)N=C3SCCN3C2=O)cc1 (stereo not given) | 0 (inactive)
O=c1c2cccnc2[nH]c(=S)n1CCCN1CCN(c2ccc(F)cc2)CC1 | 0 (inactive)
Cc1cccc(OCCn2c(=S)[nH]c3ccccc32)c1 | 0 (inactive)

Structure (SMILES) | manual score
CCOC(=O)Cn1c(=N)n(Cc2ccccc2F)c2ccccc21 | -1 (active)
Cc1ccc(C)c(-n2nnnc2SCC(=O)Nc2cccc(-c3nnc4n3CCCCC4)c2)c1 | 3 (inactive)
N#CC1=C(N)Oc2n[nH]c(-c3cccs3)c2C1c1ccco1 (stereo not given) | 3 (inactive)
CC(C)CNC(=S)NNC(=O)c1csc2c1CCC(C)C2 (stereo not given) | 0 (inactive)
Cc1cccc(NC(=O)CN(c2ccc(C(C)C)cc2)S(=O)(=O)c2c(C)nn(C)c2C)n1 | -0.5 (inactive)
Cc1[nH]n(-c2cccc3ccccc23)c(=O)c1/C=N/c1sc2c(c1C#N)CCC2 | 1 (active)
Cc1ccc(N=Nc2ccc(O)c3ncccc23)cc1 | 0 (inactive)
COc1cccc2sc(Nc3nnc(-c4cccs4)o3)nc12 | 1 (active)
COC(=O)[C@H](Cc1ccccc1)NC(=O)NCCC1=CCCCC1 | 1 (active)
CN1C(=O)C2(C(C#N)=C(N)N(c3cc(Cl)cc(Cl)c3)C3=C2C(=O)CCC3)c2ccccc21 (stereo not given) | 0 (inactive)
O=C1CC(C(=O)Nc2ccc(Br)cc2)C2(CCCC2)O1 (stereo not given) | 1 (active)
O=C(Nc1nncs1)c1ccccc1NS(=O)(=O)c1cccs1 | 0 (inactive)
CCCCN(CCCC)c1nc2ccccc2nc1C(C#N)C(=O)NCCCOC (stereo not given) | 3 (inactive)
COc1ccc(C)cc1S(=O)(=O)Nc1cccc(Cl)c1Cl | 0 (inactive)
O=S(=O)(Nc1ccccc1N1CCCCC1)c1ccc(Cl)s1 | 0 (inactive)
O=C(NC(=S)Nc1ccc2c(c1)OCCO2)c1ccccc1 | 0.5 (inactive)
Cc1ccc2nc(NCc3ccccc3)[nH]c2c1 | -1 (active)
CC(C)(C)C(=O)NC(=S)NNC(=O)c1sc2ccccc2c1Cl | 1 (active)
CCCN(CCC)CCCNC(=O)c1cc2c(=O)n(C)c3ccccc3c2n1C | -1 (active)
N#Cc1c(N)nc(SCc2ccccc2)c(C#N)c1-c1ccco1 | 0 (inactive)
COC(=O)COc1ccc(S(=O)(=O)Nc2ccccc2C(=O)OC)cc1 | 0 (inactive)
O=C(Nc1ccccc1N1CCCCC1)c1ccccc1F | 0 (inactive)
CCc1ccc(NCc2cc3c(C)nn(-c4ccccc4)c3[nH]c2=O)cc1 | 0 (inactive)
O=C(CCCc1nc(-c2ccc(Cl)cc2)no1)N1CCOCC1 | 0 (inactive)
CCn1c(-c2cc(-c3cccc(OC)c3)nc3ccccc23)n[nH]c1=S | 0 (inactive)
COc1cccc(C(=O)NC(=S)Nc2ccc3c4c(cccc24)CC3)c1 | 0 (inactive)
O=C(NC(=S)N1CCCc2ccccc21)c1ccc(Cl)cc1 | 1 (active)

Structure (SMILES) | manual score
CC(C)n1c(O)c(N=Nc2ccccn2)c2ccccc21 | 0 (inactive)
COc1ccc(OCCCN2CCCCCC2)cc1 | 0 (inactive)
CC1CCN(c2ccc(/C=N/n3nnnc3N)cc2[N+](=O)[O-])CC1 | 0 (inactive)
O=c1cc(CN2CCOCC2)nc(C2CC2)[nH]1 | 0 (inactive)
O=C(Cc1ccccc1)NC(=S)Nc1cccc(C(F)(F)F)c1 | 0 (inactive)
O=C(CSc1nc(-c2ccc(F)cc2)cs1)N1CCOCC1 | 0 (inactive)
Clc1ccc(/C=N/Nc2nc(Cl)nc3ccccc23)cc1 | 0 (inactive)
CC1Oc2ccccc2C=C1/C=N/NC(=O)c1ccccc1 (stereo not given) | 0 (inactive)
O=c1cc(Cn2ccnc2)c2cc3c(cc2o1)CCC3 | 0 (inactive)
Fc1cc(F)c2nc(Nc3nc4c(F)cccc4s3)sc2c1 | 0.5 (inactive)
COc1ccccc1NC(=O)COc1ccc(C(F)(F)F)cc1[N+](=O)[O-] | 0 (inactive)
CNC(=S)SCCOc1ccc(C)cc1 | 3 (inactive)
CCOC(=O)c1c(NC(=O)CSc2nnc(Cc3csc(N)n3)n2C)sc(C)c1C | -1 (active)
C/C(=N/NC(=S)Nc1ccccc1)c1ccc2c(c1)OCO2 | 0 (inactive)
C=CCNC(=S)NNC(=O)COc1ccc(Cl)cc1Cl | 0 (inactive)
CCCn1c(O)c(N=NC(=O)c2ccco2)c2ccccc21 | 1 (active)
COc1ccc2occ(C(=O)c3ccc(N=C(C)N(C)C)cc3)c2c1 | -1 (active)
O=C(c1ccccc1)N1CCCc2ccccc21 | 0 (inactive)
CC1=NN(c2ccccc2)C(=O)/C1=C\c1c(C)[nH]n(-c2ccccc2)c1=O | 0 (inactive)
O=C(NC(=S)N1CCN(Cc2ccc3c(c2)OCO3)CC1)c1ccc(Cl)cc1 | 1 (active)
CCc1cccc(NC(=O)NC2CCCCC2)c1 | 0.5 (inactive)
O=C(Cc1csc(Nc2nc(=S)[nH]c3ccccc23)n1)NCc1ccccc1Cl | 0 (inactive)
COC(=O)c1nc(NC(C)=O)n[nH]1 | 0 (inactive)
CCc1ccc(C(=O)OCC(=O)Nc2cccc(S(=O)(=O)NC3=NCCCCC3)c2)cc1 | 1 (active)
